Measurements taken from PubChem BioAssay (EPA / NIEHS).
Active and inactive are the calls of the source. How the source made its calls: active means hit-call score of the fitted dose curve at least 0.9, where 1 is the maximum; inactive means score below 0.9.

Tests used:
Details in all cases: mRNA level, 48 h; actives raise or lower the signal
[1] = read-out: CYP4A11 (gene 1579); assay: LTEA_HepaRG_CYP4A11: Life Technologies and Expression Analysis (LTEA) Assay for CYP4A11 using HepaRG (AID 2283486)
In short: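 Readout is CYP4A11 transcript level by qRT-PCR, normalized to three housekeeping genes and fitted bidirectionally against 0.5% DMSO. Human HepaRG cells were treated 48 h, in duplicate, with an 8-point half-log series topping at 100 uM.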

[2] = read-out: Cytochrome P450 3A4 (Homo sapiens) (UniProt P08684); assay: LTEA_HepaRG_CYP3A4: Life Technologies and Expression Analysis (LTEA) Assay for CYP3A4 using HepaRG (AID 2283487)
In short: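 In a human hepatic line (HepaRG), duplicate wells were treated 48 h with up to 100 uM chemical in half-log dilutions. Endpoint: CYP3A4 mRNA induction or loss relative to 0.5% DMSO vehicle, by qRT-PCR.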

[3] = read-out: DNA damage-inducible transcript 3 (DDIT3), DDIT3 (gene 1649); assay: LTEA_HepaRG_DDIT3: Life Technologies and Expression Analysis (LTEA) Assay for DNA damage-inducible transcript 3 (DDIT3) using HepaRG (AID 2283488)
In short: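 Eight-point concentration-response (100 uM highest, half-log dilutions) in HepaRG, 48 h, duplicate wells. Endpoint: qRT-PCR mRNA, normalized (ACTB, GAPDH, POLR2A), bidirectional fitting with DMSO as baseline.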

[4] = read-out: Pro-epidermal growth factor (Homo sapiens) (UniProt P01133); assay: LTEA_HepaRG_EGF: Life Technologies and Expression Analysis (LTEA) Assay for Epidermal growth factor (EGF) using HepaRG (AID 2283489)
In short: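 EGF transcript measured by Fluidigm TaqMan qRT-PCR with three housekeeping genes for normalization, 48 h after dosing HepaRG cultures in duplicate (top 100 uM, half-log steps, 0.5% DMSO vehicle). Gain or loss relative to DMSO fitted.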

[5] = read-out: Early growth response protein 1 (EGR1) transcription factor, EGR1 (gene 1958); assay: LTEA_HepaRG_EGR1: Life Technologies and Expression Analysis (LTEA) Assay for Early growth response protein 1 (EGR1) transcription factor using HepaRG (AID 2283490)
In short: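 HepaRG, 48 h exposure, 8-pt half-log series from 100 uM, 0.5% DMSO vehicle; EGR1 transcript by TaqMan qRT-PCR (Fluidigm array), housekeeping-normalized; bidirectional fit relative to DMSO baseline.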

[6] = read-out: Ezrin (EZR), EZR (gene 7430); assay: LTEA_HepaRG_EZR: Life Technologies and Expression Analysis (LTEA) Assay for Ezrin (EZR) using HepaRG (AID 2283491)
In short: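 Gain or loss of EZR mRNA is scored relative to 0.5% DMSO in human HepaRG cultures treated 48 h with test chemicals in duplicate, eight half-log concentrations from 100 uM.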

[7] = read-out: CYP3A5 (gene 1577); assay: LTEA_HepaRG_CYP3A5: Life Technologies and Expression Analysis (LTEA) Assay for CYP3A5 using HepaRG (AID 2283493)
In short: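 Readout was CYP3A5 mRNA by qRT-PCR. HepaRG cultures were exposed for 48 h in serum-free induction medium to chemicals at up to 100 uM, and responses were fitted in both directions relative to DMSO vehicle.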

[8] = read-out: Fatty Acid-Binding Protein 1 (FABP1), FABP1 (gene 2168); assay: LTEA_HepaRG_FABP1: Life Technologies and Expression Analysis (LTEA) Assay for Fatty Acid-Binding Protein 1 (FABP1) using HepaRG (AID 2283494)
In short: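 qRT-PCR readout of FABP1 transcript (normalized to three housekeeping genes) after 48 h chemical exposure of HepaRG cells; eight concentrations, half-log steps, max 100 uM, 0.5% DMSO vehicle; gain or loss fitted relative to DMSO baseline.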

[9] = read-out: Cytochrome P450 4A22 (Homo sapiens) (UniProt Q5TCH4); assay: LTEA_HepaRG_CYP4A22: Life Technologies and Expression Analysis (LTEA) Assay for Cytochrome P450 4A22 (CYP4A22) using HepaRG (AID 2283495)
In short: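 Gene expression measured by qRT-PCR against three housekeeping genes (ACTB, GAPDH, POLR2A), with gain or loss fitted relative to 0.5% DMSO vehicle. HepaRG cultures received 48 h chemical treatment, top concentration 100 uM, half-log steps, duplicate wells.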

[10] = read-out: Cytochrome P450 7A1 (Homo sapiens) (UniProt P22680); assay: LTEA_HepaRG_CYP7A1: Life Technologies and Expression Analysis (LTEA) Assay for Cytochrome P450 7A1 (CYP7A1) using HepaRG (AID 2283496)
In short: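 Using 0.5% DMSO as vehicle and baseline, chemicals were tested in duplicate over an 8-point range from 100 uM on HepaRG cells for 48 h; qRT-PCR signals were normalised to ACTB, GAPDH and POLR2A.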

[11] = read-out: Glutathione S-Transferase (GSTA2), GSTA2 (gene 2939); assay: LTEA_HepaRG_GSTA2: Life Technologies and Expression Analysis (LTEA) Assay for Glutathione S-Transferase (GSTA2) using HepaRG (AID 2283497)
In short: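 qRT-PCR readout of GSTA2 transcript, normalized to three housekeeping genes, fitted bidirectionally against 0.5% DMSO baseline. Differentiated HepaRG cells received compound for 48 h at 8 concentrations (top 100 uM, half-log steps).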

[12] = read-out: Glutamate-cysteine ligase catalytic (GCLC), GCLC (gene 2729); assay: LTEA_HepaRG_GCLC: Life Technologies and Expression Analysis (LTEA) Assay for Glutamate-cysteine ligase catalytic (GCLC) using HepaRG (AID 2283498)
In short: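 HepaRG, 48 h exposure, 8-pt half-log series from 100 uM, 0.5% DMSO vehicle; TaqMan qRT-PCR for GCLC mRNA, housekeeping-normalized; bidirectional curve fit vs DMSO baseline.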

[13] = read-out: Glutamate-cysteine ligase regulatory (GCLM), GCLM (gene 2730); assay: LTEA_HepaRG_GCLM: Life Technologies and Expression Analysis (LTEA) Assay for Glutamate-cysteine ligase regulatory (GCLM) using HepaRG (AID 2283500)
In short: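 In this multiplexed HepaRG gene-expression assay, GCLM mRNA change after 48 h treatment (8 concentrations, max 100 uM) was scored against DMSO by bidirectional curve fitting.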

[14] = read-out: Glutathione S-transferase M3 (GSTM3), GSTM3 (gene 2947); assay: LTEA_HepaRG_GSTM3: Life Technologies and Expression Analysis (LTEA) Assay for Glutathione S-transferase M3 (GSTM3) using HepaRG (AID 2283501)
In short: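 GSTM3 transcript levels came from Fluidigm TaqMan qRT-PCR normalized to three housekeeping genes, fitted in both directions against DMSO. HepaRG cultures received chemicals for 48 h in serum-free induction medium (0.5% DMSO), 8 half-log concentrations up to 100 uM, duplicate.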

[15] = read-out: Heat shock 70 kDa protein 1 (HSPA1A), gene 3303; assay: LTEA_HepaRG_HSPA1A: Life Technologies and Expression Analysis (LTEA) Assay for Heat shock 70 kDa protein 1 (HSPA1A) using HepaRG (AID 2283502)
In short: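 An oxidative-stress marker readout: HepaRG cells treated 48 h in duplicate with an eight-point series (highest 100 uM) had HSPA1A mRNA quantified by TaqMan qRT-PCR. Activity was fitted in both directions using 0.5% DMSO as baseline.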

[16] = read-out: Hypoxia-inducible factor 1-alpha (Homo sapiens) (UniProt Q16665); assay: LTEA_HepaRG_HIF1A: Life Technologies and Expression Analysis (LTEA) Assay for Hypoxia-inducible factor 1 (HIF1A) Trancription factor using HepaRG (AID 2283503);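 further: HIF1A transcript by TaqMan qRT-PCR normalized to ACTB GAPDH and POLR2A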
In short: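 Gain- or loss-of-signal HIF1A mRNA changes are fitted against a DMSO baseline. HepaRG cultures receive eight concentrations, highest 100 uM, for 48 h in serum-free induction medium with 0.5% DMSO.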

[17] = read-out: 3-Hydroxy-3-Methylglutaryl-CoA Synthase 2 (HMGCS2), HMGCS2 (gene 3158); assay: LTEA_HepaRG_HMGCS2: Life Technologies and Expression Analysis (LTEA) Assay for 3-Hydroxy-3-Methylglutaryl-CoA Synthase 2 (HMGCS2) using HepaRG (AID 2283504)
In short: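 Readout is HMGCS2 transcript by qRT-PCR, housekeeping-normalised (ACTB/GAPDH/POLR2A) and fitted bidirectionally against 0.5% DMSO. Differentiated HepaRG cells received chemicals 48 h, duplicate wells, eight half-log concentrations topping at 100 uM.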

[18] = read-out: growth arrest and DNA damage 45 (GADD45G), GADD45G (gene 10912); assay: LTEA_HepaRG_GADD45G: Life Technologies and Expression Analysis (LTEA) Assay for growth arrest and DNA damage 45 (GADD45G) using HepaRG (AID 2283499)
In short: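 GADD45G transcript level by qRT-PCR (housekeeping-normalized: ACTB, GAPDH, POLR2A) after 48 h chemical treatment of a single HepaRG lot in serum-free induction medium; eight-point half-log series up to 100 uM in 0.5% DMSO, duplicates, up- or down-regulation scored.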

[19] = read-out: Cytochrome P450 3A7 (Homo sapiens) (UniProt P24462); assay: LTEA_HepaRG_CYP3A7: Life Technologies and Expression Analysis (LTEA) Assay for CYP3A7 using HepaRG (AID 2283492)
In short: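 CYP3A7 transcript measured by qRT-PCR (ACTB, GAPDH, POLR2A normalization) after 48 h chemical exposure of HepaRG cells in duplicate. Eight half-log concentrations, maximum 100 uM, 0.5% DMSO vehicle; bidirectional curve fitting against DMSO baseline.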

Measured: AC50

Sequence of Hypoxia-inducible factor 1-alpha (Homo sapiens) (Q16665 whole entry, looked up): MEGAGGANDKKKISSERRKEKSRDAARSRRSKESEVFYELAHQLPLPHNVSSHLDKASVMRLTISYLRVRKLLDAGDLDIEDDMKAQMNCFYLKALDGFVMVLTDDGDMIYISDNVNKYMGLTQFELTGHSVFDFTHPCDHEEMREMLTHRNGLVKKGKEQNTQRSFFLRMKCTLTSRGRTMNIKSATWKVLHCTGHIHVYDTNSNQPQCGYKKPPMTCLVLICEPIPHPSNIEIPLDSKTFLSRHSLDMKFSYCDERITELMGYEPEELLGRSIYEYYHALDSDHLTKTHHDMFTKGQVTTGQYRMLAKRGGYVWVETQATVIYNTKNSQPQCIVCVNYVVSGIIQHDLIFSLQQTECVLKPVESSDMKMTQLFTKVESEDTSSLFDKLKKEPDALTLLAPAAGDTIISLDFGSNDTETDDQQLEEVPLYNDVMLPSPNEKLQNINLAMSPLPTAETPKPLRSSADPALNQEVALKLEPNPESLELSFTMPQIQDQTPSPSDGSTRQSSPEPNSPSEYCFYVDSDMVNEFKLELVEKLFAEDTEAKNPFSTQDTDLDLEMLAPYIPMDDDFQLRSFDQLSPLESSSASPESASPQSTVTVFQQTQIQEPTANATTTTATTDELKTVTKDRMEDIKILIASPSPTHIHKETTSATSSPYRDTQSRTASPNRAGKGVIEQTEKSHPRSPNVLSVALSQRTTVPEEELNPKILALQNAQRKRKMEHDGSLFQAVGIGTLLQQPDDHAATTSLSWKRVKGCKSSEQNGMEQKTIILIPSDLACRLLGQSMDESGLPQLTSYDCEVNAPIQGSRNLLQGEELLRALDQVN
Sequence of Cytochrome P450 3A4 (Homo sapiens) (P08684 whole entry, looked up): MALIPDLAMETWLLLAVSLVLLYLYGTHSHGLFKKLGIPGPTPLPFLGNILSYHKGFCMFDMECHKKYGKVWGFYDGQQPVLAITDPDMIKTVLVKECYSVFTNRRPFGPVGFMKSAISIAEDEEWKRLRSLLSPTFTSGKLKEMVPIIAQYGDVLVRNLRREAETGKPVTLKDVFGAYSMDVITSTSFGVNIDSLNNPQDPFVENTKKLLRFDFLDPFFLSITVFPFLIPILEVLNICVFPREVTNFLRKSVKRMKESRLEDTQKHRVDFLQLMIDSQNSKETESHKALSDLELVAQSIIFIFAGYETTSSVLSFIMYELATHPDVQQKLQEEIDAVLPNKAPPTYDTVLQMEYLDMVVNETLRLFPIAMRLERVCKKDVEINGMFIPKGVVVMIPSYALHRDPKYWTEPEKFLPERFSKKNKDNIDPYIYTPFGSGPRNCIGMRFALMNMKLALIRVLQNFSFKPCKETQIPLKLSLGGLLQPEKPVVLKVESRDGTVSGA
Sequence of Cytochrome P450 3A7 (Homo sapiens) (P24462 whole entry, looked up): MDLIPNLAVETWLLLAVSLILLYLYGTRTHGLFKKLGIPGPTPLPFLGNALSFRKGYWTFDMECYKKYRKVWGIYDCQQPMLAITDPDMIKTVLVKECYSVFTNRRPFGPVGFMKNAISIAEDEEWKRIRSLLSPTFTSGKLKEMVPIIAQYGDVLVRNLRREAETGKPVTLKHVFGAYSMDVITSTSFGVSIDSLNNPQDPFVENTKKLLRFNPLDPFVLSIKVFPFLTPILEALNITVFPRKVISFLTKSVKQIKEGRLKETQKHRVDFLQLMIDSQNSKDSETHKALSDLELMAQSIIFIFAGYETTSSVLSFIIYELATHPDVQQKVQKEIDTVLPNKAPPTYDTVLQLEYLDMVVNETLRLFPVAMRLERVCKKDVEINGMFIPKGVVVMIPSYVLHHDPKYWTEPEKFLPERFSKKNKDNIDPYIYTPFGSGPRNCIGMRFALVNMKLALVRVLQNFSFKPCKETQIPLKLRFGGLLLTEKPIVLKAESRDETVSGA

COP(=S)(OC)Oc1nc(Cl)c(Cl)cc1Cl
inactive: [1] | [2] | [3] | [4] | [5] | [6] | [7] | [8] | [9] | [10] | [11] | [12] | [13] | [14] | [15] | [16] | [17]

COc1cnc(OC)n2nc(NS(=O)(=O)c3c(OCC(F)F)cccc3C(F)(F)F)nc12
inactive: [4] | [5] | [6] | [7] | [8] | [11] | [12] | [13] | [14] | [16]
active: [1] 11.5 µM | [2] 8.2 µM | [9] 9.46 µM | [10] 26.2 µM | [15] 50 µM | [17] 31.8 µM

CC(Oc1ccc(Cl)cc1Cl)C(=O)O (stereo not drawn)
active: [1] 71.5 µM | [8] 50 µM
inactive: [2] | [4] | [5] | [6] | [7] | [9] | [10] | [11] | [12] | [13] | [14] | [15] | [16] | [17]

N#Cc1cc(Br)c(O)c(Br)c1
active: [1] 26.6 µM | [2] 16.1 µM | [3] 68.3 µM | [4] 15.3 µM | [5] 10 µM | [7] 9.58 µM | [8] 13 µM | [9] 25 µM | [10] 19.1 µM | [11] 22 µM | [12] 10.3 µM | [13] 1.34 µM | [14] 10.7 µM | [15] 10.6 µM | [16] 40 µM | [17] 33.3 µM
inactive: [6]

CCNc1nc(Cl)nc(NCC)n1
inactive: [1] | [2] | [4] | [5] | [6] | [7] | [8] | [9] | [10] | [11] | [12] | [18] | [13] | [14] | [15] | [16] | [17]

O=C(Nc1ccccc1)Nc1ccnc(Cl)c1
inactive: [3] | [4] | [18] | [16]
active: [1] 36.6 µM | [2] 70.8 µM | [5] 84.6 µM | [6] 79.5 µM | [7] 49.1 µM | [8] 71.3 µM | [9] 28.4 µM | [10] 81.3 µM | [11] 24.9 µM | [12] 83 µM | [13] 84.8 µM | [14] 80.4 µM | [15] 84.2 µM | [17] 28.6 µM

C=CCC1=C(C)[C@@H](OC(=O)[C@@H]2[C@@H](C=C(C)C)C2(C)C)CC1=O
active: [1] 88.3 µM | [8] 50 µM | [9] 83.9 µM | [17] 50 µM
inactive: [2] | [4] | [5] | [6] | [19] | [7] | [10] | [11] | [12] | [13] | [14] | [15] | [16]
